Test results as given in PubChem BioAssay AID696 (Sanford-Burnham Center for Chemical Genomics, 2007).
Hit rate of the full screen: of about 96,000 compounds, about 1,200 (1.2%) were called active. Cut-off read from the data, not from the text of the source: active = activation fold above about 2; inactive = the rest. This excerpt belongs to a sample that is enriched for actives.

Each compound was assayed against Alkaline phosphatase, placental type (Homo sapiens) (UniProt P05187) (assay: activation of human placental alkaline phosphatase – biochemical, luminescence, HTS (AID 696)). Details: purified PLAP enzyme, luminescent substrate read-out; at 20 µM; hits give high values.
Chain of Alkaline phosphatase, placental type (Homo sapiens) (P05187 whole entry, looked up): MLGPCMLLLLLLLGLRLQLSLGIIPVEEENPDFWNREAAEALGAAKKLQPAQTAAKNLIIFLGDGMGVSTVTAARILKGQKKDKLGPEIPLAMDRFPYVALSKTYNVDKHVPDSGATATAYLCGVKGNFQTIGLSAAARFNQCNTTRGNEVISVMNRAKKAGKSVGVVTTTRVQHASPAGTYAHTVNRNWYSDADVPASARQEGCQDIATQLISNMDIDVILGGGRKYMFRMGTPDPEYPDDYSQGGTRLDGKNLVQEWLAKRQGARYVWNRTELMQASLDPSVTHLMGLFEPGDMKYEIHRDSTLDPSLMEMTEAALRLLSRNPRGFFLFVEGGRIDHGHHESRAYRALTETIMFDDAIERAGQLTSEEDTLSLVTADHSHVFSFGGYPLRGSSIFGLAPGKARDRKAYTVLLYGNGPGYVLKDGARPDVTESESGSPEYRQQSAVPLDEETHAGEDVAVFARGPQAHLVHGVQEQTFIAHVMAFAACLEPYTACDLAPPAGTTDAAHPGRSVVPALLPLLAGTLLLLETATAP

Compound | activation fold
CN(Cc1nc2ccccc2c(=O)[nH]1)Cc1cc(=O)oc2ccc3ccccc3c12 | 1.6 (inactive)
CC(C)CNC(=S)NNC(=O)c1ccccc1OC(F)F | 1.6 (inactive)
CC(=O)c1sc(NC(=O)c2cccc3ccccc23)nc1C | 1 (inactive)
N/C(=N\OC(=O)CCc1ccccc1)c1ccc(Cl)cc1 | 0.9 (inactive)
COC(=O)c1ccccc1NC(=O)CN(Cc1ccc(Cl)cc1)S(C)(=O)=O | 1.5 (inactive)
CC(C)NC(=O)c1ccc(Sc2ccccc2)c([N+](=O)[O-])c1 | 1.2 (inactive)
CCOC(=O)Cc1csc(NC(NC(=O)OCC)(C(F)(F)F)C(F)(F)F)n1 | 0.9 (inactive)
O=C(Nc1ccc2ccccc2c1)Nc1ccc2snnc2c1 | 0.9 (inactive)
O=C(Nc1cccc(Cl)c1)Nc1nnc(-c2ccccc2)o1 | 1.1 (inactive)
Cc1occc1C(=O)Nc1nnc(C2CCCCC2)s1 | 1 (inactive)
O=C(Nc1cc(C(F)(F)F)ccc1Cl)c1cc2nc3c(c(C(F)(F)F)n2n1)CCCC3 | 1.6 (inactive)
O=C(COc1ccc(Cl)cc1)N1CCN(S(=O)(=O)c2ccc(Cl)cc2)CC1 | 1.1 (inactive)
COc1ccc(C(=O)NCCc2ccc(S(N)(=O)=O)cc2)cc1OC | 1 (inactive)
COC(=O)c1ccc(NC(=O)c2ccco2)cc1 | 0.8 (inactive)
COc1ccccc1NC(=O)CN1CCN(S(=O)(=O)c2ccc(Br)cc2)CC1 | 1 (inactive)
COc1ccc([N+](=O)[O-])cc1N(CC(O)Cn1nnc2ccccc21)S(=O)(=O)c1ccc(C)cc1 (stereo unspecified) | 1.4 (inactive)
COc1ccccc1-c1n[nH]c2c1[C@H](C)CC[C@H]2C(C)C | 1.4 (inactive)
O=C(O)c1cnn2c(C(F)(F)F)cc(-c3ccccc3)nc12 | 0.9 (inactive)
CCc1ccccc1NC(=O)CSc1nnc([C@@H](NC(=O)OC(C)(C)C)C(C)CC)o1 (stereo partly specified) | 2 (active)
CN1/C(=C\C(=O)c2oc3ccccc3c2N)C(C)(C)c2ccccc21 | 1 (inactive)
COC(=O)c1ccc(C(=O)Nc2cc(Cl)ccc2Cl)cc1NC(=O)c1ccccc1C | 1 (inactive)
COc1ccc(CC(=O)Nc2nc3n(n2)C(c2ccccc2)CC(=O)N3)cc1OC (stereo unspecified) | 1.5 (inactive)
CCOC(=O)CSc1nnc(CNC(=O)Cc2ccccc2)n1-c1ccccc1OC | 1 (inactive)
CCOC(=O)c1nnn(-c2nonc2-n2cccc2)c1CN1CCC(C(=O)OCC)CC1 | 1.2 (inactive)
Cc1ccccc1NC(=O)c1ccccc1NS(=O)(=O)c1cccc2cccnc12 | 1.3 (inactive)
COC(=O)c1[nH]c2ccc(Br)cc2c1NC(=O)Oc1ccccc1 | 1.1 (inactive)

Compound | activation fold
Nc1nc(SCc2ccccc2Cl)n[nH]1 | 1.5 (inactive)
Cc1[nH]n(-c2cccc(Cl)c2)c(=O)c1-c1ccc(Cl)cc1 | 1 (inactive)
CCCCNC(=O)C(=O)c1ccccc1NC(C)=O | 0.9 (inactive)
NC(CSC12CC3CC(CC(C3)C1)C2)C(=O)O (stereo unspecified) | 2 (active)
COc1ccc(C(=O)CSc2n[nH]c(N)n2)cc1 | 1.5 (inactive)
Cc1cccc(C)c1NC(=O)CSc1nnc(-c2ccccc2)n1Cc1ccc2c(c1)OCO2 | 1.4 (inactive)
O=C(NCCCN1CCOCC1)c1cc2c(s1)CCC2 | 1.3 (inactive)
Cn1c(SCC(=O)NC2CCCCC2)nnc1-c1cc2ccccc2o1 | 1.1 (inactive)
COCCCNCC(=O)Nc1sc(C)c(C)c1C(=O)OC | 2.2 (active)
O=C(CN1C(=O)CC(c2ccccc2)=Nc2ccccc21)NC1CCCCC1 | 1 (inactive)
Cc1cc(C(=O)NCCCc2ccccc2)no1 | 0.9 (inactive)
O=C(Nc1nnc(SCc2ccc(Cl)cc2Cl)s1)C1COc2ccccc2O1 (stereo unspecified) | 1.1 (inactive)
O=C(O)CSCNC(=O)CC12CC3CC(CC(C3)C1)C2 | 1.2 (inactive)
CCOC(=O)c1[nH]c2ccc(OC)cc2c1NC(=O)N1CCOCC1 | 1.1 (inactive)
COc1ccc(C)cc1S(=O)(=O)NCCc1ccccc1 | 0.8 (inactive)
O=S(=O)(NC1CCCCC1)c1ccc(F)c2ccccc12 | 0.7 (inactive)
C=C(C)COc1ccc(-c2n[nH]c(C)c2-c2ccccc2OC)c(O)c1 | 1 (inactive)
Cc1ccc(C)c(N2CCN(S(=O)(=O)c3ccc4c(c3)oc(=O)n4C)CC2)c1 | 1.4 (inactive)
COc1ccc(NC(=O)CN2CCN(S(=O)(=O)c3ccc(F)cc3)CC2)cc1Cl | 1.1 (inactive)
CC(Oc1ccc(F)cc1F)C(=O)/C=C/N(C)C (stereo unspecified) | 1.2 (inactive)
CN1CCN(S(=O)(=O)c2ccc3[nH]cc(C(=O)O)c(=O)c3c2)CC1 | 1.1 (inactive)
CCOc1cccc(-n2nnnc2-c2ccc(OC)cc2)c1 | 1.4 (inactive)
COc1ccc(CNC(=O)CCn2cccc2)cc1 | 1 (inactive)
CCCCNC(=S)NNC(=O)c1cc(C)on1 | 2 (active)
O=C(NCCCCCCCCCNC(=O)C(F)(F)F)C(F)(F)F | 0.9 (inactive)
Cc1cc(C)cc(OCc2nnc(SCC(=O)Nc3ccccc3)o2)c1 | 0.8 (inactive)

Compound | activation fold
Cc1csc(OCC(=O)Nc2ccc(C)c(C)c2)n1 | 1.2 (inactive)
CC(OC(=O)CN1C(=O)C2CCCCC2C1=O)C(=O)Nc1ncc(Cl)cc1Cl (stereo unspecified) | 0.9 (inactive)
O=C(Nc1nnc(CCOCCOCCc2nnc(NC(=O)c3ccco3)s2)s1)c1ccco1 | 2 (active)
COc1ccc(C(=O)NC(=S)Nc2ccccc2N2CCN(S(C)(=O)=O)CC2)cc1OC | 1 (inactive)
Cc1ccc(S(=O)(=O)NCCSC(C)(C)C)cc1 | 0.9 (inactive)
C1=C(CCNc2ncnc3c2cnn3-c2ccccc2)CCCC1 | 0.7 (inactive)
O=C1c2ccccc2C(=O)N1CC1c2ccccc2CCN1S(=O)(=O)c1ccccc1 (stereo unspecified) | 1.2 (inactive)
CCc1ccc(N(CC)c2ncnc3nc[nH]c23)cc1 | 2 (active)
CN(Cc1ccccc1)c1nc2c(c(=O)[nH]c(=O)n2C)n1CCSc1nc2ccccc2[nH]1 | 2 (active)
CC(NC(=O)c1ccco1)C(=O)Nc1nc(-c2ccccn2)cs1 (stereo unspecified) | 2.4 (active)
COc1ccccc1NS(=O)(=O)N(C)C | 0.8 (inactive)
Cc1cc(C)nc(SC(C)C(=O)N/N=C/c2cccs2)n1 (stereo unspecified) | 0.9 (inactive)
Cc1nc2nc(C)c(CCC(=O)N3CCN(c4ccccc4)CC3)c(C)n2n1 | 0.8 (inactive)
O=c1c2ccccc2nc(CSc2nnnn2-c2ccccc2)n1-c1ccccc1 | 0.9 (inactive)
CCCSc1nc2c(c(=O)[nH]c(=O)n2C)n1CCc1ccccc1 | 0.9 (inactive)
O=C(CN1C(=O)COc2ccccc21)NCCN1CCc2ccccc2C1 | 1.3 (inactive)
Oc1c(C(c2ccco2)N2CCC3(CC2)OCCO3)sc2ncnn12 (stereo unspecified) | 1.7 (inactive)
Cc1ccc(CNC(=O)C2CC(c3ccccc3[N+](=O)[O-])=NO2)o1 (stereo unspecified) | 0.9 (inactive)
CCOC(=O)C1=NNC2(c3ccc(Cl)cc3)C(=O)N(c3cc(C)cc(C)c3)C(=O)C12 (stereo unspecified) | 1.1 (inactive)
Cn1c(=O)[nH]c(=O)c2c1nc(N(CCO)Cc1ccccc1)n2Cc1ccccc1Cl | 0.8 (inactive)
CCCCCCCC(=O)NC(Nc1ccccc1OC)C(Cl)(Cl)Cl (stereo unspecified) | 0.9 (inactive)
O=C(OCN1C(=O)c2ccccc2C1=O)/C(=C\c1ccco1)NC(=O)c1ccccc1 | 1.1 (inactive)
O=C(NCCC1=CCCCC1)C1CCN(Cc2cnn(-c3ccccc3)c2-n2cccc2)CC1 | 2.3 (active)
COc1ccc(C(=O)NNC(=O)c2cnccn2)cc1[N+](=O)[O-] | 2.8 (active)
Cc1cc(N2CCN(S(=O)(=O)c3ccc(C)c(C)c3)CC2)c2ccccc2n1 | 2.1 (active)
CC1(C)CC(=O)C2=C(C1)N=C1SCCC(=O)N1C2c1ccc(C(F)(F)F)cc1 (stereo unspecified) | 1.2 (inactive)

Compound | activation fold
S=C(NCc1cccs1)Nc1ccc(Cl)cc1 | 0.9 (inactive)
CC(=O)Nc1ccc(NC(=O)CSCc2cnn(-c3ccccc3)c2-n2cccc2)cc1 | 1.3 (inactive)
CCN(CC)C(=O)CSC1c2ccccc2C(=O)N1c1ccccc1 (stereo unspecified) | 1.1 (inactive)
O=C(Nc1nnc(C2CC2)s1)c1ccccn1 | 2.3 (active)
COc1ccc(C2N=C(N)N=C(N)N2c2ccccc2)cc1OC (stereo unspecified) | 2.5 (active)
O=C(CNC(=O)c1ccccc1)NCC(=O)OCc1ccc(Cl)cc1 | 0.9 (inactive)
CCOc1ccc(C(CCc2ccccc2)NC(=O)c2ccc(OC)c(OC)c2)cc1OCC (stereo unspecified) | 2.2 (active)
CN(C)C(CNC(=O)CCCOc1ccccc1)c1ccco1 (stereo unspecified) | 2 (active)
COc1c(F)c(F)c(C(=O)O)c(Nc2ccccc2C)c1F | 1 (inactive)
COc1ccc(C2SCCN2S(=O)(=O)c2ccccc2)cc1OC (stereo unspecified) | 1.3 (inactive)
COc1cccc(OCc2cc(/C=N/NC(=O)c3nc(Cl)c(Cl)c(N)c3Cl)ccc2OC)c1 | 1.5 (inactive)
Cc1occc1C(=O)NNC(=S)NCC(C)C | 2.3 (active)
COc1ccc(Cl)cc1NC(=O)CN(C)C(=O)CNC(=O)C12CC3CC(CC(C3)C1)C2 | 2 (active)
O=C(Nc1cccc2ccccc12)N1CCN(Cc2ccc3c(c2)OCO3)CC1 | 2.1 (active)
Cc1cc(C(=O)OC(C)C(=O)Nc2cccc(S(=O)(=O)N3CCOCC3)c2)c(C)o1 (stereo unspecified) | 1.7 (inactive)
CC(C)c1ccc(Nc2ncccc2C#N)cc1 | 0.9 (inactive)
Oc1c(C(c2ccccn2)N2CCOCC2)ccc2cccnc12 (stereo unspecified) | 2.2 (active)
Cc1noc(C)c1C(=O)N(CC(=O)NC1CCCC1)Cc1ccccc1F | 1 (inactive)
Cc1ccc(S(=O)(=O)C(C#N)c2nc3ccccc3nc2N2CCCC2)cc1C (stereo unspecified) | 1.4 (inactive)
O=C(/C=C\NCC(=O)c1ccccc1)c1ccccc1 | 0.9 (inactive)
CC(Oc1ccc2ccccc2c1)C(=O)NNC(=S)NC(=O)c1ccco1 (stereo unspecified) | 2.6 (active)
O=C(CSc1nnc(-c2ccco2)o1)NCC(=O)c1ccccc1 | 1.2 (inactive)
COc1ccc(CCNc2ncnc3nc[nH]c23)cc1OC | 1.8 (inactive)
